In PubChem BioAssay AID651635 (National Center for Advancing Translational Sciences (NCATS), 2012):
Screen size: about 400,000 compounds; about 1,900 (0.47%) were called active. Not shown: some 14% with an inconclusive outcome. The call rests on the fitted dose curve; in most records, active means well fitted cell-killing curve with a large enough effect; inconclusive means small, poorly fitted or top-dose-only effect, or effect the other way; inactive means no such curve, though single readings can be large or run the other way. The entries come from a sample that favours actives as a whole.

Assay: Viability Counterscreen for Primary qHTS for Inhibitors of ATXN expression; further: nearly all actives have a fitted effect of over 40% in size
Details: S2 cells (HEK-293 line with an ATXN2-luciferase reporter) viability, CellTiter-Fluor protease fluorescence, 24 h; series mostly up to 56.7 µM; activity change, negative = cytotoxicity: at the top concentration
Potency means the concentration at half of the fitted maximal effect.

| Compound | activity change, negative = cytotoxicity | Potency |
| --- | --- | --- |
| CCN1C(=O)N[C@@H](c2ccccc2)C(C(=O)OC)=C1C | 0.354% (inactive) |  |
| O=c1cc(O)c(-c2cccc(C(F)(F)F)c2)c(Cl)[nH]1 | -19.8% (inactive) |  |
| COc1cc(=O)n2c(c1C(=O)NC(C)c1ccco1)CCN(C(=O)c1cn3ccc(C)cc3n1)CC2 (stereo unspecified) | -5.3% (inactive) |  |
| Nc1ncnc2c1ncn2[C@@H]1O[C@H](CNC(=O)[C@H](N)Cc2cccnc2)[C@@H](O)[C@H]1O | -12% (inactive) |  |
| CN(C)C(=O)[C@@H]1C[C@@H](Sc2nc3ccccc3[nH]2)CN1Cc1ccc(Cl)cc1 | -16.4% (inactive) |  |
| CN[C@H]1C[C@H]2c3cc(Oc4ccccc4C)ccc3CCN2C(=O)[C@H]1[C@H](C)O | -34.6% (inactive) |  |
| CCOc1ccccc1C(=O)Nc1ccc(S(=O)(=O)N2CCCCC2c2cccnc2)cc1 (stereo unspecified) | -18% (inactive) |  |
| CC(C)c1ccc(S(=O)(=O)Nc2ccc(O)c(Sc3nc4ccccc4s3)c2)cc1 | -34% (inactive) |  |
| CCOC(=O)/C(=C\c1ccc([N+](=O)[O-])cc1)C(=O)c1cc(C(C)=O)c(Nc2ccccc2)s1 |  | 31.6 µM (active) |
| CC(=O)NC(Cc1c[nH]c2ccccc12)C(=O)NCCc1ccccc1 (stereo unspecified) | 22% (inactive) |  |
| CCCCOc1ccc(CN2C(=O)C(=O)c3cc(Br)cc(C)c32)cc1OC |  | 25.1 µM (active) |
| CC(=O)N1Cc2cc(C(=O)NCc3cccc(F)c3)nc(-c3cccc(C4=CCCC4)c3)c2[C@H]1CCO | -32.4% (inactive) |  |
| COc1ccc(CN(C)CCn2cc(C(=O)N3CCSCC3)nn2)cc1C | -7.73% (inactive) |  |
| CC(C)(C)OC(=O)N1CCN(C(=O)c2[nH]c(C(F)(F)F)nc2-c2ccccc2)CC1 | 6.95% (inactive) |  |
| COCc1c(C(=O)NC2CCCCC2)cnn1-c1nccc(-c2ccccc2OC)n1 | 1.68% (inactive) |  |
| CCOC(=O)c1ccn(S(=O)(=O)c2ccc(C)cc2)c1-c1ccccc1 | -16% (inactive) |  |
| C[C@@H]1CN(Cc2ccc3c(c2)CN(Cc2ccc(Oc4ncccn4)cc2)CCO3)C[C@H](C)O1 | -1.79% (inactive) |  |
| Cc1nc2nc(NCc3cccc(Br)c3)[nH]n2c(=O)c1Cc1ccccc1 | -9.08% (inactive) |  |
| CC1(C)[C@H](O[C@H]2O[C@H](C(=O)O)[C@@H](O)[C@H](O)[C@H]2O[C@@H]2O[C@H](C(=O)O)[C@@H](O)[C@H](O)[C@H]2O)CC[C@@]2(C)[C@H]1CC[C@]1(C)[C@H]2C(=O)C=C2[C@H]3C[C@@](C)(C(=O)O)CC[C@]3(C)CC[C@]21C | -18.3% (inactive) |  |
| COc1cccc(CNc2nc3cc(-c4csc5ccccc45)sc3c(=O)n2C)c1 | -21.8% (inactive) |  |
| CSc1nnc(NC(=O)c2nc(S(=O)(=O)Cc3ccc(C)cc3)ncc2Cl)s1 |  | 12.6 µM (active) |
| Oc1ccc(N=Nc2nccs2)c(O)c1 |  | 10 µM (active) |

| Compound | activity change, negative = cytotoxicity | Potency |
| --- | --- | --- |
| COC(=O)c1ccc2c(c1)N(CC(=O)Nc1ccc(C)c(C)c1)C(=O)c1ccccc1S2 |  | inactive |
| C=CC[C@H](CC(=O)OC(C)(C)C)C(=O)OC[C@H]1CCCN1C(=O)[C@H](CC=C)CC(=O)N(CCO)Cc1ccccc1 | -32.5% (inactive) |  |
| C=C1C(=O)[C@]23C[C@H]1CCC2[C@@]1(C)C(C[C@@H]3O)[C@](C)(C(=O)O)CC[C@@H]1O (stereo partly specified) |  | 15.8 µM (active) |
| CCCNC(=O)c1cc(C2CCCN(C(=O)c3ccc4c(c3)CCO4)C2)on1 (stereo unspecified) | -32.5% (inactive) |  |
| CC(=O)Nc1ccc(C=Cc2ccc([N+](=O)[O-])cc2)cc1 | -4.99% (inactive) |  |
| Cc1cc(NS(=O)(=O)c2ccc(NC(=O)c3cccnc3)cc2)nc(C)n1 | -27.6% (inactive) |  |
| C=CCC[C@@H](Cc1ccc(F)cc1)C(=O)OC[C@H](Cc1c[nH]c2ccccc12)NC(=O)[C@@H](CC=C)CC(=O)N(CCO)Cc1ccccc1 |  | 5.62 µM (active) |
| O=C1CCNCCN1[C@H](CO)Cc1ccccc1 | -14.8% (inactive) |  |
| O=[N+]([O-])c1ccc(C=Nc2ccc(Cl)cc2Cl)s1 |  | 11.2 µM (active) |
| O=C(OCc1cn([C@@H]2C[C@H](c3ccc(Cl)cc3)N(Cc3cccs3)C[C@H]2O)nn1)c1ccccc1 | -17.8% (inactive) |  |
| CN(C)CCN1CCN(c2cc(-c3cccc(Cl)c3)nc3ccnn23)CC1 | -1.53% (inactive) |  |
| COC(=O)c1ccccc1-c1cc(C)cc2c1OC(CNC(=O)C1CCOC1)C2 (stereo unspecified) | -11.1% (inactive) |  |
| C/C(CC1CC(C)(C)OC1=O)=N/Nc1nc(-c2ccccc2)cs1 (stereo unspecified) | -37.1% (inactive) |  |
| CNC[C@H](CC1CCCCC1)NC[C@H](NCCC1CCCC1)[C@H](C)O |  | 17.8 µM (active) |
| COC(=O)CCCCCN1C(=O)NC(c2ccc(-c3ccccc3)cc2)C(C(=O)OCc2ccccc2)=C1C (stereo unspecified) | -5.84% (inactive) |  |
| COc1ccc(F)c(CN2CCC3(CCC(CNC(=O)c4ccn(C)n4)O3)CC2)c1 (stereo unspecified) | -17% (inactive) |  |
| COC(=O)C1CCCCN1Cc1ccc2c(c1)CN(Cc1cc(OC)c3c(c1)OCO3)CCO2 (stereo unspecified) | -12.7% (inactive) |  |
| Cc1c(C(=O)Nc2ccccn2)oc2ccc(Br)cc12 | -31.1% (inactive) |  |
| N#Cc1ccc(-c2nc3c(Cl)cc(C(F)(F)F)cn3c2Cc2ccccc2C(F)(F)F)cc1 | -15.8% (inactive) |  |
| Cc1ccc(-c2csc(-c3c[nH]c4ccccc34)n2)cc1 | -12.2% (inactive) |  |
| CC(C)n1cnc2c(NCc3ccccc3)cc(OCC3CCN(C)CC3)cc21 |  | 31.6 µM (active) |
| COc1ccc(-c2csc(C(O)c3cccc(Cl)c3)n2)cn1 (stereo unspecified) | -0.881% (inactive) |  |

| Compound | activity change, negative = cytotoxicity | Potency |
| --- | --- | --- |
| COc1cccc(CSc2nc3nc(C)cc(C)n3n2)c1 | 2.32% (inactive) |  |
| C/C(=N\NC(=O)Cc1ccc(Cl)cc1)c1ccccn1 |  | 5.62 µM (active) |
| CC1CCCN(CC(=O)Nc2cc(Cl)ccc2Oc2ccccc2)C1 (stereo unspecified) | 16.2% (inactive) |  |
| COCCCNC(=S)N(Cc1ccccc1)Cc1ccc(F)cc1 | -7.99% (inactive) |  |
| CCOC(=O)[C@]12CCC=C1N(Cc1ccco1)C(=O)[C@H](CC(=O)NCc1cccc(C(F)(F)F)c1)C2 | -31.8% (inactive) |  |
| CCCCOCCOC(=O)c1cccnc1 | -20% (inactive) |  |
| Cc1nc2cc(NC(=O)[C@@H]3C[C@@H](Sc4ccccn4)CN3Cc3ccccc3C)ccc2s1 | -14.5% (inactive) |  |
| COc1ccc2c(c1)CCc1cnc(-n3ncc(C(=O)NCCN4CCOCC4)c3C)nc1-2 | -7.73% (inactive) |  |
| COc1cnc(-c2ccccn2)nc1Oc1ccc(C(C)(C)C)cc1 |  | 10 µM (active) |
| Cc1cccc(C)c1NC(=O)c1ccc(N)cc1 | 0.704% (inactive) |  |
| Cc1nnc(N2CCC(C(=O)Nc3ccc(F)cc3)CC2)c2nn(-c3ccc(Cl)cc3)c(C)c12 |  | 20 µM (active) |
| CC(C)Oc1ccc(CN2CCC2(C)C(=O)NCc2ccc(C(F)(F)F)cc2)cc1 (stereo unspecified) | -28.4% (inactive) |  |
| Cc1cccc(Cc2c(C)nc3nc(SCc4ccccc4Cl)nn3c2C)c1 | -21.8% (inactive) |  |
| COc1cncc(-c2cnc3sc(NCCc4ccccn4)nn23)c1 | 2.53% (inactive) |  |
| CO/N=C(/C(=O)N[C@@H]1C(=O)N2C(C(=O)O)=C(Cn3nnc(C)n3)CS[C@H]12)c1csc(N)n1 | -4.23% (inactive) |  |
| Cc1ccc(F)cc1S(=O)(=O)N1CCC(c2nc3ccccc3s2)CC1 | -17.6% (inactive) |  |
| COc1ccc(C(O)c2nc(-c3ccc(OC)nc3)cs2)cc1 (stereo unspecified) | -24.5% (inactive) |  |
| COc1ccc(CN2CCC3(CCC(CNC(=O)c4ccco4)O3)CC2)cc1OC (stereo unspecified) | -18.1% (inactive) |  |
| COc1cc(=O)n2c(c1C(=O)NCc1ccco1)CCN(Cc1ccccc1)CC2 | -5.97% (inactive) |  |
| CCCCCc1c(Cc2ccccc2)ncn1CCc1ccccc1OC |  | 22.4 µM (active) |
| COCCCN1CCC(NC(=O)c2cc(Cl)c(N)c3c2OCC3)CC1 | -17.6% (inactive) |  |
| Cc1cc(Nc2cccc(C(F)(F)F)c2)nc2ccc(NC(=O)c3ccc(=O)[nH]c3)cc12 | 1.61% (inactive) |  |

| Compound | activity change, negative = cytotoxicity | Potency |
| --- | --- | --- |
| COc1cccc(CN(C)C(=O)CC[C@H]2O[C@@H](n3cnc4c(NC(=O)c5ccccc5)ncnc43)[C@H](O)[C@@H]2O)c1 | -19.7% (inactive) |  |
| O=C(NC1=CC(=O)c2ccccc2C1=O)c1ccccc1 |  | 7.08 µM (active) |
| Cc1cnc(C)c(-c2cc(F)c3c(c2)CC(CNC(=O)c2cccc(Cn4cccn4)c2)O3)n1 (stereo unspecified) | -19.6% (inactive) |  |
| CCC(=O)Nc1ccc(Nc2nc(Cl)nc(Nc3ccc(NC(=O)CC)cc3)n2)cc1 | 11.2% (inactive) |  |
| Cc1oc(-c2cccc(NC(=O)c3ccccc3)c2)nc1CNC(=O)c1cnc2ccccn2c1=O | -18.1% (inactive) |  |
| COc1cccc(CN2CCC3(CC2)c2ccccc2[C@@H](NC(=O)c2ccccc2OC)[C@@H]3O)c1 | -15.1% (inactive) |  |
| COc1cc(Cn2c3ccc(NC(=O)CC(C)c4ccccc4)cc3c(=O)n2C)ccc1F (stereo unspecified) | -29.6% (inactive) |  |
| C=CC[C@@H](CC(=O)N[C@@H](CO)Cc1ccccc1)C(=O)NCCOC(=O)[C@@H](CC=C)CC(=O)OC(C)(C)C | -17.6% (inactive) |  |
| c1ccc(C[C@H]2CNCCN2CCC23CC4CC(CC(C4)C2)C3)cc1 |  | 31.6 µM (active) |
| O=S(=O)(c1ccc(F)cc1)N1CCN(Cc2ccccc2C(F)(F)F)CC1 | -24.4% (inactive) |  |
| COCC1CCCN(Cc2ccc3c(c2)CN(C(=O)c2ccnn2C)CCO3)C1 (stereo unspecified) | 2.16% (inactive) |  |
| COc1ccc(C2OC(CCc3ccccc3)Cc3[nH]c(=S)[nH]c(=O)c32)cc1 (stereo unspecified) | -35.3% (inactive) |  |
| Cc1ccc2cccc(NC(=O)c3cccc4ccccc34)c2n1 | -34.8% (inactive) |  |
| COc1ccc(COC[C@H](CC(C)C)N2CCN(C(=O)c3cccc(C(F)(F)F)c3)CCC2=O)cc1 | -37% (inactive) |  |
| NNc1nnc(Cc2ccncc2)c2ccccc12 | -5.09% (inactive) |  |
| CC(=O)O[C@H]1CC[C@@]2(C)C(=CC[C@@H]3[C@@H]2CC[C@]2(C)C(c4cccnc4)=CC[C@@H]32)C1 | -2.28% (inactive) |  |
| Cc1cnc(C(=O)N2CCOc3ccc(CN4CCCC(C(=O)c5cccnc5)C4)cc3C2)[nH]1 (stereo unspecified) | -20.4% (inactive) |  |
| CC(=O)Nc1ccccc1-c1nc(CNC(=O)c2ccc(Cl)cc2)c(C)o1 | -11.2% (inactive) |  |
| COc1ccc(-c2nc3nc(C)cc(C)n3c2Nc2c(C)cccc2C)cc1 |  | 28.2 µM (active) |
| COC(=O)c1cc(Cl)c(NC(C)=O)cc1OC | 2.13% (inactive) |  |
